Bioassay records (PubChem)
KCNH2 WT inh – blocks the wildtype human KCNH2 potassium channel. hit rate 0.37% among 340,000. AID 720551. U2OS, BacMam KCNH2, thallium flux FluxOr; stronger effect = lower value. activity change, % at 1.84 µM;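 active means maximum activity change below -70%; inconclusive means maximum activity change between -70% and -50%; inactive means maximum activity change above -50%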; further: on the % scale 0 is the no-effect control and ±100 the full control effect
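U2OS cells were transduced with wild-type KCNH2 virus (2.03 x 10^8 / mL) for 4 h at room temperature, then cultured overnight at 37 C. Thallium flux was read with FluxOr dye. Rate constants were normalized to DMSO controls.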
Glioma ERSR ind – inducers of ER stress response in human glioma cells; U87-MG GRP78 promoter luciferase reporter, 16 h; Potency, µM, inactives show top-dose activation, hits mostly activators; hit rate 0.02% among 420,000; AID 602332; further: potency means the concentration at half of the fitted maximal effect; series mostly up to about 76 µM; % of control where 0% means no effect; nearly all actives have a fitted effect of over 35% in size
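ERSR induction read as luciferase luminescence (Bright-Glo, 10 min at room temperature) in stably transfected human U87-MG glioma cells exposed to compounds for 16 h, using GRP78 as sensor.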
KCNH2 3.1 inh – inhibitors of human KCNH2 3.1 potassium channel isoform; U2OS KCNH2 3.1, thallium flux FluxOr; stronger effect = lower value; activity change, % (tested at about 1.8 µM); hit rate 0.95% among 340,000; AID 720553;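 active means maximum activity change below -70%; inconclusive means maximum activity change from -70% to -50%; inactive means maximum activity change above -50%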;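 further: thallium influx rate constant from kinetic fluorescence after stimulation buffer; on the % scale 0 is the no-effect control and ±100 the full control effect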
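We transduce U2OS cells with the mutant 3.1 virus, culture them overnight, load FluxOr with Red40 quencher for 45 min, then add stimulation buffer and read kinetically for 2 min to derive a normalized rate constant.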
PTHR1 ag – activates the human parathyroid hormone receptor PTHR1. Q03431. HEK293 GP2 PTHR1 cells, GloSensor cAMP luminescence, 1 h. Potency, µM (series often up to 115 µM), inactives show at the highest dose activation, usual class: activators. hit rate 0.075% among 410,000. AID 743266; further: potency means the concentration at half of the fitted maximal effect; nearly all actives have a fitted effect of over 55% in size
Target sequence (Q03431 whole entry, looked up): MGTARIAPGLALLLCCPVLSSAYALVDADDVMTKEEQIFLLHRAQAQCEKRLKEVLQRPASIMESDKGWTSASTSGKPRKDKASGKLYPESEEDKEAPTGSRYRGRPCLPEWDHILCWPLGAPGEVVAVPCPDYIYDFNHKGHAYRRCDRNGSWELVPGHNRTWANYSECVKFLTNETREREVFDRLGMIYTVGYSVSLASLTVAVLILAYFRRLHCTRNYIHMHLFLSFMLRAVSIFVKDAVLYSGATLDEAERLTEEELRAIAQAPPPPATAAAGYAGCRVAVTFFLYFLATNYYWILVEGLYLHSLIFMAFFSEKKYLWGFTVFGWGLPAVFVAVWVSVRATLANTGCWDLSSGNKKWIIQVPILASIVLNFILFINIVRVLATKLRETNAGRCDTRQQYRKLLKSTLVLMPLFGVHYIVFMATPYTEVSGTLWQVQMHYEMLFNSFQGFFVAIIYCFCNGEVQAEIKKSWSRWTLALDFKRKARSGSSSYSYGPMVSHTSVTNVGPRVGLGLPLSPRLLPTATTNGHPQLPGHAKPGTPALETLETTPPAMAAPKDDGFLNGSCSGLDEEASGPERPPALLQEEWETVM
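HEK-293-derived GP2 cells expressing PTHR1 and a GloSensor cAMP reporter, 3,000/well, plated overnight, given luciferin plus IBMX (each 0.5 mM as added) for 1 h at 37 °C, then compound for 1 h at 37 °C. Luminescence was read after 15 min at room temperature.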
RXFP1 antag – blocks the human relaxin receptor RXFP1 | AID 1259400 | HEK293-RXFP1, relaxin-stimulated cAMP HTRF, 30 min; stronger effect = lower value | hit rate 0.59% among 350,000 | Q9HBX9 | activity change, negative = inhibition, % at 57.5 µM;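 active means activity change of -60% or lower, but not beyond a set lower limit; inconclusive means change between -60% and -40%, or beyond the set limit; inactive means change above -40%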; further: on the % scale 0 is the no-effect control and ±100 the full control effect
RXFP1 agonist – activates the human relaxin receptor RXFP1; Q9HBX9; HEK293T-RXFP1 cAMP TR-FRET, 30 min; response scale: percent of porcine relaxin response, buffer zero; hit rate 0.3% among 370,000; Potency, µM (doses to about 57.5 µM), inactives show top-dose activation, usual class: activators; further: potency means the concentration at half of the fitted maximal effect; on the % scale 0 is the no-effect control and ±100 the full control effect; nearly all actives have a fitted effect of over 60% in size
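cAMP rise read by TR-FRET after 30 min, 37C compound exposure (up to 58 uM) in RXFP1-transfected HEK293 cells with Ro 20174 present. EC50 from Hill-equation fits, with 29 nM porcine relaxin as 100% and buffer as basal.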
Numbers without * were called inactive; [ ] = dose if it differs, or a comment. Sampled rows, rich in hits. Any-hit rate of the full collection: about 1.4%. Unless noted, the call rests on the fitted dose curve; in most records, active means well fitted curve in the direction sought with a large enough effect; inconclusive means small, poorly fitted or top-dose-only effect, or another doubt; inactive means no such curve, though single readings can be large; an effect the other way counts as inactive or inconclusive.

Screening COc1cccc(CNC(=O)c2oc3c(c2C)-c2nn(Cc4cccc(Cl)c4)cc2CC3)c1 returned Glioma ERSR ind -4%, PTHR1 ag -50%, RXFP1 antag -118* and RXFP1 agonist 0%.
O=C(Nc1ccccc1F)C(=Cc1sc(N2CCOCC2)nc1-c1ccccc1)C(=O)Nc1ccccc1F was read as KCNH2 WT inh -1, Glioma ERSR ind 0%, KCNH2 3.1 inh -77*, PTHR1 ag inactive, RXFP1 antag 7 and RXFP1 agonist 2%.
Screening O=c1oc2cc(O)c(Cl)cc2c2ccccc12 returned KCNH2 WT inh 0, Glioma ERSR ind -2%, KCNH2 3.1 inh 13, PTHR1 ag inactive, RXFP1 antag 43 and RXFP1 agonist 11µM*.
Screening Cc1ccc(C)c(S(=O)(=O)N2CCNCC2)c1 returned KCNH2 WT inh 2, Glioma ERSR ind -6%, KCNH2 3.1 inh 0, PTHR1 ag inactive, RXFP1 antag -9 and RXFP1 agonist 5%.
For Cc1nc(NC(=O)CSc2nnc(C)n2CC2CCCO2)sc1C (stereo unspecified) the results were KCNH2 WT inh -188*, Glioma ERSR ind -2%, KCNH2 3.1 inh 15, PTHR1 ag -17%[57.5 µM], RXFP1 antag 4 and RXFP1 agonist 0%.
Cc1cccc2c1-c1sc(C(=O)NCCCN3CCN(c4ccccc4F)CC3)cc1CO2 was read as Glioma ERSR ind -4%, PTHR1 ag -39%, RXFP1 antag -14 and RXFP1 agonist 5%.
For O=C(NN1C(=O)c2ccccc2NC1c1ccc([N+](=O)[O-])o1)c1ccccc1 (stereo unspecified) the results were KCNH2 WT inh 9, Glioma ERSR ind -1%, KCNH2 3.1 inh 0, PTHR1 ag -6%, RXFP1 antag -26 and RXFP1 agonist 1%.
Screening CC1CCN(S(=O)(=O)c2cn(CC(=O)Nc3cccc(C#N)c3)cn2)CC1 returned KCNH2 WT inh -11, Glioma ERSR ind -2%, KCNH2 3.1 inh -9, PTHR1 ag -11%, RXFP1 antag -2 and RXFP1 agonist 2%.
`CC1(C(=O)Nc2nc3ccccc3s2)CC1(Br)Br` (stereo unspecified) gave KCNH2 WT inh 5, Glioma ERSR ind 13%, KCNH2 3.1 inh -17, PTHR1 ag 16%, RXFP1 antag -1 and RXFP1 agonist 20µM*.
`CCOC(=O)C1(CCc2ccccc2)CCN(Cc2nccn2CC)CC1` gave KCNH2 WT inh 8, Glioma ERSR ind -2%, KCNH2 3.1 inh -36, PTHR1 ag -1%, RXFP1 antag -10 and RXFP1 agonist -2%.
Cc1ccc(NC(=O)C(=O)NCC2(c3ccccc3)CCCC2)cc1C was read as Glioma ERSR ind -2%, PTHR1 ag inactive, RXFP1 antag -13 and RXFP1 agonist -4%.
`CN(c1ccccc1)S(=O)(=O)c1ccc(C(=O)NCC(c2ccco2)N2CCCCC2)cc1` (stereo unspecified) gave KCNH2 WT inh 5, Glioma ERSR ind -2%, KCNH2 3.1 inh 11, PTHR1 ag 15%, RXFP1 antag 1 and RXFP1 agonist 0%.
Screening COc1ccc(/C=N/NC(=O)CNC(=O)c2ccc3c(c2)OCCO3)cc1OC returned KCNH2 WT inh -11, Glioma ERSR ind -3%, KCNH2 3.1 inh 2, PTHR1 ag inactive, RXFP1 antag -10 and RXFP1 agonist 0%.
Screening O=C(NNS(=O)(=O)c1ccc(Cl)cc1)c1cc(-c2ccccc2)nc2ccccc12 returned KCNH2 WT inh -17, Glioma ERSR ind 2%, KCNH2 3.1 inh 22, PTHR1 ag -24%, RXFP1 antag -23 and RXFP1 agonist 1%.
For CCOC(=O)C1CCN(C(=O)c2ccc3c(=O)n4nc(Nc5ccccc5OC)sc4nc3c2)CC1 the results were KCNH2 WT inh -3, Glioma ERSR ind -4%, KCNH2 3.1 inh -75*, PTHR1 ag -1% and RXFP1 antag 1.
`CCOC(=O)c1ccc(NC(=O)C(CC)Sc2nncn3c2cc2oc(C)cc23)cc1` (stereo unspecified) gave Glioma ERSR ind -3%, PTHR1 ag inactive, RXFP1 antag -79* and RXFP1 agonist 14%.
